# Laboratory results published in the supplement of paper PMC6555819.
# Experiments:
# Assay in all cases: PBM binding z-score (relative to random genomic background probes); higher = stronger binding; sequences stand for … in GC…GCGATTGACAGCGTAGAATGAAGG
# [1] = test system: FXR:RXRa (NR concentration 270 nM, RXRa partner concentration 90 nM)
# How it was run: (§1)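 Binding z-scores were set against random background probes. The data came from custom Agilent 4×180K protein-binding microarrays carrying double-stranded probes with 34-nt variable regions, incubated 1 h with ligand-free nuclear receptor dimers. Partner-specific antibodies detected binding, and scanned fluorescence was regression-normalized.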
# [2] = test system: LXRa:RXRa (NR concentration 270 nM, RXRa partner concentration 90 nM)
# How it was run: as §1
# [3] = test system: LXRa homodimer (NR concentration 270 nM)
# How it was run: as §1
# [4] = test system: LXRb:RXRa (NR concentration 270 nM, RXRa partner concentration 90 nM)
# How it was run: as §1
# [5] = test system: LXRb homodimer (NR concentration 270 nM)
# How it was run: as §1
# [6] = test system: PPARa:RXRa (NR concentration 270 nM, RXRa partner concentration 90 nM)
# How it was run: as §1
# [7] = test system: PPARg:RXRa (NR concentration 180 nM, RXRa partner concentration 90 nM)
# How it was run: as §1
# [8] = test system: PPARg:RXRa 270nM:90nM, anti-RXR (NR concentration 270 nM, RXRa partner concentration 90 nM)
# How it was run: as §1
# [9] = test system: PPARg:RXRa 30nM:10nM, anti-RXR (NR concentration 30 nM, RXRa partner concentration 10 nM)
# How it was run: as §1
# [10] = test system: PPARg:RXRa 90nM:30nM, anti-RXR (NR concentration 90 nM, RXRa partner concentration 30 nM)
# How it was run: as §1
# [11] = test system: PPARg:RXRa DBDmut IVT, anti-RXR (DBD mutation: RXRa K156A/R161A, NR concentration 270 nM, RXRa partner concentration 90 nM)
# How it was run: as §1
# [12] = test system: PPARg:RXRa IVT, anti-PPARg (NR concentration 270 nM, RXRa partner concentration 90 nM)
# How it was run: as §1
# [13] = test system: PPARg DBDmut:RXRa IVT, anti-PPARg (DBD mutation: PPARg1 K132A/R137A, NR concentration 270 nM, RXRa partner concentration 90 nM)
# How it was run: as §1
# [14] = test system: PPARg DBDmut IVT, anti-PPARg (DBD mutation: PPARg1 K132A/R137A, NR concentration 270 nM)
# How it was run: as §1
# [15] = test system: PPARg homodimer (NR concentration 180 nM)
# How it was run: as §1
# [16] = test system: PXR:RXRa (NR concentration 270 nM, RXRa partner concentration 90 nM)
# How it was run: as §1
# [17] = test system: PXR homodimer (NR concentration 270 nM)
# How it was run: as §1
# [18] = test system: RARa:RXR (NR concentration 270 nM, RXRa partner concentration 90 nM)
# How it was run: as §1
# [19] = test system: RARa homodimer (NR concentration 270 nM)
# How it was run: as §1
# [20] = test system: RARb:RXRa (NR concentration 270 nM, RXRa partner concentration 90 nM)
# How it was run: as §1
Sequence,PBM binding z-score [1],PBM binding z-score [2],PBM binding z-score [3],PBM binding z-score [4],PBM binding z-score [5],PBM binding z-score [6],PBM binding z-score [7],PBM binding z-score [8],PBM binding z-score [9],PBM binding z-score [10],PBM binding z-score [11],PBM binding z-score [12],PBM binding z-score [13],PBM binding z-score [14],PBM binding z-score [15],PBM binding z-score [16],PBM binding z-score [17],PBM binding z-score [18],PBM binding z-score [19],PBM binding z-score [20]
AGAATGCGGTTATTAAGATCAGGGAATTGCGGTC,-0.258,-0.138,-0.259,-0.43,-0.728,-0.484,0.0333,-0.202,-0.149,-0.182,-0.161,0.143,-0.136,-0.574,-0.18,-0.396,0.0419,-0.457,0.329,-0.0684
CAAACTAAGTCAAGGTCAAAGTCGGTTTGTGCCA,4.9,5.29,5.4,4.15,1.52,4.7,2.82,3.64,1.62,2.78,2.53,3.35,0.787,0.588,2.93,4.73,2.29,4.9,1.46,4.13
ACTAGCAGGCCAAGGGTTACTCAAGATTAGTCCG,0.239,2.23,-0.412,0.935,-0.494,2.61,4.88,5.61,4.58,5.71,0.518,2.14,-0.596,-0.597,0.215,0.27,-0.411,1.05,-0.361,0.894
GCTATTAGTTGAAAGGGCAACCGTATGATTCTCG,0.693,0.878,0.327,1.1,-0.2,2.2,2.64,4.69,2.25,4.37,0.503,1.17,0.375,0.271,1.91,1,0.322,1.49,0.819,2.11
ATCTCTAGGTAAAAGTTCAGTGAGTCCCGAGGAT,0.932,1.64,1.36,1.11,0.656,4.26,7.9,7.98,7.48,9.16,2.37,3.88,1.34,1.28,1.47,2.06,2.57,1.47,0.867,2.21
TCATATAGATAAAAGGTGAAAGTCGGTGTGGTAA,1.52,1.57,0.231,1.67,-0.152,3.28,3.63,5.16,5.42,5.56,3.23,2.25,0.674,0.805,1.56,1.12,0.535,1.83,1.65,1.73
GGAACGAGGGCAAGTTGATTGCAGAGTTTGATGG,1.16,0.697,-0.325,0.396,-0.755,1.84,0.925,1.03,-0.0716,0.569,3.51,2.76,0.164,-0.675,0.268,0.704,0.465,0.608,-0.397,2.69
TTTCGGAGGACACGAAAGGTCAGAGCTCGACATC,3.67,4.36,4.05,3.47,0.13,3.77,1.9,2.77,0.718,1.71,0.372,2.08,-0.0451,0.278,4.65,4.29,0.968,4.44,1.88,4.32
TCTGCTAGGTCAACGATGGTAAGCTAATCTGCTA,3.07,2.01,-0.518,1.4,-0.543,2.85,2.51,3.09,1.65,2.31,4.18,4.18,0.49,-0.213,0.663,0.925,-1.17,1.92,-1,4.03
TCTTGTAGATCAAAAGGAGGTTAAGAAAGATCGA,0.895,1.83,0.268,1.37,-0.229,1.81,0.335,2.02,2.91,2.36,1.99,1.45,0.192,0.409,0.066,0.871,0.0133,1.12,0.597,0.428
TCTAGTTGGTCACGGAGGTCACCCACGACGGGTA,3.16,3.23,2.36,2.91,0.635,3.67,3.23,4.07,3.3,3.64,2.32,4.17,1.19,1.25,3.92,4.61,1.6,4.66,1.42,3.89
CTCGAAAGGTCGGTTGAGGTGATTATACGGATAA,2.6,1.84,-0.0507,1.68,-0.13,2.79,0.571,1.14,0.341,0.688,0.246,0.642,0.351,0.785,1.2,3.74,0.3,2.2,0.287,2.85
ATCTCTAGGTATCAAGTTCAGTGAAAGAGAGGAC,0.749,0.772,0.719,0.674,1.24,0.806,0.577,1.44,0.214,1.15,0.507,1.03,1.04,1.12,0.949,1.05,2.18,0.725,1.18,1.59
GCTAGTTGGTGAGTAAAAGGTCACACACCGGTCG,3.1,3.92,3.81,3.79,-0.0196,4.55,3.87,5.23,3.09,4.99,0.239,2.74,0.00849,0.663,3.73,4.81,0.986,5.64,0.736,4.05
ACTAGCAGGCCAAGTTTGGGTCACTTAAACAAAG,0.098,0.217,-0.18,0.878,-0.362,1.52,0.21,0.715,-0.186,0.815,0.815,1.34,-0.398,-0.134,0.336,0.603,-0.404,1.6,-0.389,1.91
TCTGCTAGGTCAGCTGGTCAGCTAACGAGCTGCC,1.35,0.826,-1.11,0.287,-0.343,1.95,0.828,1.78,1.12,1.23,2.65,2.82,-0.25,-0.593,0.0537,0.279,-1.58,0.872,-1.54,3.64
CTCGAAAGGTCGGTTGAGGTGAGAATACGGATAA,3.46,1.74,-0.255,1.42,0.119,2.77,0.632,1.34,0.543,0.887,-0.0519,0.993,0.334,0.0546,0.742,3.13,0.108,2.11,0.173,2.98
TCTAGTTGGTCACGGAGGTCATACACGACGGGTA,3.53,3.79,3.37,3.52,0.955,3.92,3.08,3.93,3.65,3.86,2.41,3.69,1.98,1.06,2.96,4.57,2.33,4.38,1.78,3.59
CAAACTAGGTCAAGATGTCAAAGTCCGCTTCCCG,3.9,3.18,0.475,2.4,0.306,4.98,8.33,7.27,4.86,7.04,8.4,8.48,2.81,1.01,2.29,1.86,-0.0603,3.02,0.666,4.12
GCTAGCAGGCCATTTGGGCCACTCAATGACGGGC,-0.514,-0.935,-0.951,-1.27,-1.17,-0.573,0.102,-0.789,-0.989,-1.19,0.571,0.308,-1.6,-2.1,-1.14,-0.943,-1.18,-1.05,-0.661,-0.143
TCTGCTAGGTCAACGATGATCAGCTAATCTGCTA,3.12,1.96,-0.355,1.52,-0.366,3.32,2.74,2.86,2.03,2.38,4.26,4.06,0.35,0.888,0.451,0.896,-0.713,1.77,-0.998,3.99
CAGCCTAGATCAGGGCCAGTATAGGAGGAACGTT,-0.83,-0.998,-0.438,-1.08,-1.15,-0.772,0.274,-0.997,-0.386,-0.789,-0.475,-0.568,-0.718,-0.931,-0.197,-0.797,-0.456,-0.741,-0.525,-0.399
ATTTGTAGGTTAGCTGGGGTCATTCAGACTAGGC,4.72,6,4.63,5.23,2.54,5.2,4.29,4.6,2.42,3.79,5.34,5.05,2.63,3.11,4.33,6.6,4.49,5.99,2.49,3.52
CGTCCAAGGTCAAAGGTCGGTGAAGAGATGACGG,7.72,5.78,1.27,5.08,0.738,7.01,9.09,7.29,6.65,7.6,3.9,5.09,0.166,-0.0129,2.61,5.91,0.774,7.5,0.478,5.68
TCTATTAGTTGAAGGGCAACGGACGAGTCCGTTT,0.568,0.993,0.2,1.07,0.679,1.06,0.0889,2.19,3.6,2.89,2.22,0.812,0.14,0.912,0.894,0.785,1.18,0.778,0.625,1.76
CAAACTAGGTCACGAAAGATCAAAGTCGAATGAC,4.53,5,0.705,3.03,0.541,5.84,9.56,7.69,6.2,7.72,8.91,9.37,5.61,5.17,2.46,2.88,0.236,3.39,1.08,4.37
CAAACTAAGTCACGAAAGGTCAAAGTCGAATGAC,5.23,6.68,6.01,5.99,2.17,5.89,4.13,4.96,2.48,4.04,2.8,3.64,0.905,0.93,3.63,6.08,2.1,6.41,1.43,4.83
TAGCCTAGATCATTCAGGGGCCAGTATAGAAAGC,-0.33,-0.505,-0.351,-0.00287,-0.168,0.0623,0.276,0.125,-0.256,-0.407,1.21,1.03,-0.343,0.115,-0.77,-0.495,-0.234,0.0251,-0.596,0.0871
ATCTCTAAGTAACAAGTTCAGTGAAAGAGAGGAC,0.888,0.954,0.532,0.595,0.901,0.572,0.408,0.672,0.701,0.344,0.199,0.166,0.885,0.883,1.43,1.63,1.97,1.18,1.73,1.57
